Only some compounds are listed: those with a hit (about 11% of all), similar ones and a draw of the others.
OTUD3 block: inhibitors of human OTUD3 deubiquitinase; OTU domain-containing protein 3 (Homo sapiens), Q5T2D3; purified OTUD3, Ub-rhodamine fluorescence, 2 h; inhibition, % at 25 µM; hit rate 0.7% among 47,000
USP17 block: inhibitors of human USP17 deubiquitinase. AID 1645855, 2021. Ubiquitin carboxyl-terminal hydrolase 17-like protein 5 (Homo sapiens), A8MUK1. purified USP17, Ub-rhodamine cleavage fluorescence, 3 h. hit rate 6.5% among 47,000. inhibition, % at 50 µM
USP30 inh: inhibitors of human USP30 deubiquitinase | inhibition, % at 25 µM | Ubiquitin carboxyl-terminal hydrolase 30 (Homo sapiens), Q70CQ3 | hit rate 5.3% among 47,000 | purified USP30, Ub-rhodamine cleavage fluorescence
Target sequence (Q70CQ3 whole entry, looked up): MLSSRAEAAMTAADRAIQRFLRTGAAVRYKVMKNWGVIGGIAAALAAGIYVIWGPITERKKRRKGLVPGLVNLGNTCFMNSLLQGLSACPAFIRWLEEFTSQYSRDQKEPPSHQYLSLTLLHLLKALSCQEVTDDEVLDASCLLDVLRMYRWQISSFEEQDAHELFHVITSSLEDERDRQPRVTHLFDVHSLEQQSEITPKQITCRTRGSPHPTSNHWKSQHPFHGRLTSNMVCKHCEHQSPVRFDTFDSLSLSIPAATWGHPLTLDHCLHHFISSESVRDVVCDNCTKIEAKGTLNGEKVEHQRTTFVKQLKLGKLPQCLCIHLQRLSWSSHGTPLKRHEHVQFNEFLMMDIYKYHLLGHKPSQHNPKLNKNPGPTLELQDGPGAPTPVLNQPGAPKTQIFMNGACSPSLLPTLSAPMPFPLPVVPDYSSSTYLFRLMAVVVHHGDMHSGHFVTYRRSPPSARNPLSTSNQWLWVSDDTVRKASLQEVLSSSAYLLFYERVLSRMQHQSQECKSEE
USP28 block: inhibitors of human USP28 deubiquitinase; hit rate 3% among 47,000; inhibition, % at 25 µM; purified USP28, Ub-rhodamine cleavage fluorescence, 30 min; Ubiquitin carboxyl-terminal hydrolase 28 (Homo sapiens), Q96RU2
Numbers without * were called inactive; i = inactive; . = not tested or not shown. Rule as the data show it: active = inhibition above about 30%; inactive = the rest.

SMILES	OTUD3 block	USP17 block	USP30 inh	USP28 block
CCc1nnc(C2CCN(C(=O)c3ccc(F)cc3)CC2)s1	8	7	21	5
Oc1ccc(-c2nc3ccc(Cl)cn3c2NC2CCCCC2)cc1	7	67*	-6	0
COc1ccccc1N1CCN(c2ncc(C(=O)Nc3cc(OC)c(OC)c(OC)c3)c3ccccc23)CC1	-26	-17	-29	-16
N#Cc1c(-c2ccccc2)ccn(Cc2cccc(C(F)(F)F)c2)c1=O	3	53*	44*	17
COc1ccc(Nc2nc3c(S(=O)(=O)c4ccc(C(C)C)cc4)nnn3c3ccccc23)cc1	6	24	32*	10
CCOC(=O)c1ccc(NC(=O)CSc2nnc(CNC(=O)c3ccc(OC)cc3)o2)cc1	0	33*	35*	4
Cc1ccc2nc(N3CCN(C(=O)C4CCCCC4)CC3)sc2c1	-4	0	0	-6
Cc1cc(C)n(CC(=O)NCc2ccc(F)cc2F)c1-c1nc(C2CC2)no1	12	31*	33*	14
O=C(Nc1cccc(-c2nc3cnccc3o2)c1)c1ccccc1F	-1	44*	.	.
Cc1cccc(C(=O)Nc2ccc3c(c2)C(=O)N(C)c2ccccc2O3)c1	15	17	16	47*
COc1cc2c(=O)n(CCC(=O)NC3CCCC3)c(=O)n(CC(=O)Nc3cccc(Cl)c3)c2cc1OC	24	42*	24	18
Cc1cc(C(=O)Nc2nc3c(s2)CN(C(=O)/C=C/c2ccco2)CC3)no1	8	35*	-77	20
O=C(Nc1ccccc1Br)c1ccn(COc2ccccc2F)n1	-1	65*	34*	19
Cc1ccc2c(c1)CN(S(C)(=O)=O)CC1(CCN(CC(=O)NCC3CC3)CC1)O2	-3	-3	-2	0
Cc1ccccc1C(=O)NC(c1ccccc1)c1cccnc1 (centres undefined)	0	-2	-11	-5
COc1ccc2c(CCNC(=O)CSc3nnnn3-c3ccccc3Cl)c[nH]c2c1	0	17	-7	12
Cc1cn2c(=O)cc(COC(=O)c3ccc(NC(=O)c4ccccc4)cc3)nc2s1	9	39*	-41	-8
O=C(Nc1ccc2c(c1)OCCO2)NC1CCCCC1	-5	2	0	31*
Cc1c(C(=O)NCc2ccccn2)oc2c1/C(=N\O)CC(C)(C)C2	-10	-37	-21	-15
Cc1cnc(CNc2cc(-c3cncc(-c4ccc(OC(F)(F)F)cc4)c3)nc(C)n2)cn1	16	8	12	4
O=C(CSc1nc2ccccc2[nH]1)Nc1cccc2c1OCCO2	13	-18	-38	41*
COc1ccc(CC(=O)N(Cc2nc3nc(C)cc(C)n3n2)c2ccc(C)cc2)cc1OC	-4	-10	-1	-3
Cc1cc(C)n(-c2ccnc(N3CCC(C(=O)N4CCN(c5ccccn5)CC4)CC3)n2)n1	4	-4	5	30*
Cc1cc(OCC(=O)Nc2ccccc2C#N)nc(N2CCCCCC2)n1	16	-10	.	.
Cc1cc(NC(=O)C2CCCN(S(=O)(=O)N3CCCCCC3)C2)no1 (centres undefined)	-8	-2	-7	-9
SMILES	OTUD3 block	USP17 block	USP30 inh	USP28 block
O=C(NCc1ccco1)c1ccc(Cn2c(SCc3ccccc3)nc3ccncc32)cc1	75*	88*	74*	72*
Cc1cc2nc(-c3ccc(SCc4ccccn4)nc3)[nH]c2cc1C	-9	57*	26	24
COc1ccc(CCNC(=O)Cn2c(=O)n(CCCCC(=O)NCc3ccc4c(c3)OCO4)c(=O)c3ccccc32)cc1OC	0	28	22	0
COc1ccc(OC)c(NC(=O)CN2c3ccccc3S(=O)(=O)c3ccccc32)c1	0	2	-12	-3
COCCCn1c(-c2ccccc2)cn2c3c(=O)[nH]c(=O)n(C)c3nc12	0	5	22	-3
COc1ccc(NC(=O)CSc2nnc(-c3ccc(F)cc3)c3ccccc23)c(OC)c1	8	12	-9	39*
Cc1ccc(-c2c(C)noc2C)cc1S(=O)(=O)N1CCN(C)CC1	3	-3	9	2
Cc1ccc(C)c(S(=O)(=O)N2CCC3(CC2)NC(=O)c2ccccc2N3)c1	10	59*	20	5
COc1cccc(NC2=NS(=O)(=O)C(c3ccc(F)cc3)=C2C)c1	4	3	33*	11
Cn1c2ccccc2c(=O)c2c(=O)n(Cc3ccccc3)c(-c3ccco3)nc21	1	59*	-21	44*
CN1CCN(c2nc(N3CCCCC3)nc3c2cnn3C)CC1	-5	-13	0	-4
Cc1ccc(-c2noc(C3CCCO3)n2)cc1 (centres undefined)	0	6	.	.
Cc1ccc(NC(=O)c2cc(-c3ccncc3)n[nH]2)c(Cl)c1	0	64*	83*	60*
Cc1ccc(-n2nnc(C(=O)NC3CCCC3)c2N)cc1	12	5	19	6
Cn1c(CCN2CCCC2)nc2cc(NC(=O)c3ccccc3)ccc21	-6	59*	-23	3
O=S1(=O)NC(=NCCc2ccc(Cl)cc2Cl)c2ccccc21	3	58*	22	5
O=C(Nc1noc2ncccc12)C(c1ccccc1)c1ccccc1	5	16	18	28
COc1ccc(NS(=O)(=O)c2ccc(/C=C\c3onc(C)c3NC(C)=O)cc2)cc1	4	5	.	.
Cc1ccc(C(=O)Nc2cc3c4c(c2)C(C)C(=O)N4CCC3)cc1 (centres undefined)	-23	-32	-93	25
O=C1C=C(O)c2c(O)cc(O)cc2C1=O	99*	99*	100*	99*
O=C(Nc1ccc2c(c1)OCO2)c1cc(CN2CCCC2)on1	7	35*	-24	27
COc1ccc(-c2ocnc2C(=O)NCc2cccc(OC)c2)cc1	11	22	23	44*
Cc1ccc(S(=O)(=O)N(C)Cc2cc3cc(C)ccc3[nH]c2=O)cc1	10	57*	.	.
COc1ccc(Cn2ccc(-c3ccccc3)c(C#N)c2=O)cc1	14	16	21	20
CC(C)Cn1c(=O)c2ccccc2n2c(CCC(=O)NCC3CCCO3)nnc12 (centres undefined)	11	10	35*	3
CCN(CC)S(=O)(=O)c1ccc(O)c(NC(=O)COc2ccccc2F)c1	-7	33*	30	-17
O=C(Nc1nc2c(s1)CN(C(=O)/C=C/c1ccco1)CC2)c1cnccn1	4	-4	-107	2
CCOC(=O)N1CCC(NC(=O)C2CCCN(c3nc4ccccc4o3)C2)CC1 (centres undefined)	9	10	12	1
Cc1cc(NC(=O)CNc2ccccc2F)no1	-3	-15	-35	-12
Cc1ccc2c(C)nc(Nc3ncc4c(n3)CC(c3ccco3)CC4=O)nc2c1 (centres undefined)	25	59*	38*	29

Assay outcomes deposited in PubChem BioAssay by Buhrlage Lab, Dana-Farber Cancer Institute and Novartis Institutes for BioMedical Research (Cambridge, Mass).
